The full data set covers some 8,800 targets. This sample favours those with a hit. About 0.5% of all pairs of compound and target were hits. A number with no mark means an inactive call.

What all share (assay): log2 fold change, soluble protein after heating vs DMSO (PISA); higher = thermal stabilisation; K562 lysate, 10 uM; active = over 0.2 and 3.5 SD of the protein, either way, in both replicates (recomputed)
Compound in assay [1]: NCC(=O)Nc1ccc(-n2nc(C(F)(F)F)cc2-c2ccc3c(ccc4ccccc43)c2)cc1
The essentials:
(§1)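 Following dounce homogenisation of K562 pellets in PBS pH 7.4 with 1 mM MgCl2, crude extract at 1 mg/mL protein was incubated for 30 min with 10 μM compound. Aliquots were then heated for 3 min over 48°C-58°C and pooled, NP-40 was added to 0.5% at 4°C, and soluble protein was recovered as the supernatant at 21,000xg for 90 min. Channel-sum-equalised TMTpro 16plex LC-MS/MS quantified this protein. Each value, from duplicates, is a log-two fold change in thermal stability relative to solvent controls.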

Compound in another assay: O=C(CCCCCCC(=O)Nc1ccccc1)NO [vorinostat]
An outline of the steps:
as §1

Compound in the next assay: O=C(O)c1ccc2c(c1)nc(Nc1cccc(Cl)c1)c1ccncc12 [silmitasertib]
An outline of the steps:
as §1

Compound in assay [2]: O=C1NC(=O)C(c2cnc3ccccn23)=C1c1cn2c3c(cc(F)cc13)CN(C(=O)N1CCCCC1)CC2
The essentials: as §1

Compound in a further assay: c1cn2cc(-c3ccc4cn[nH]c4c3)nc(Nc3ccc(N4CCOCC4)cc3)c2n1 [entospletinib]
The essentials: as §1

Chain of UniProt Q15776 (Q15776 whole entry, looked up): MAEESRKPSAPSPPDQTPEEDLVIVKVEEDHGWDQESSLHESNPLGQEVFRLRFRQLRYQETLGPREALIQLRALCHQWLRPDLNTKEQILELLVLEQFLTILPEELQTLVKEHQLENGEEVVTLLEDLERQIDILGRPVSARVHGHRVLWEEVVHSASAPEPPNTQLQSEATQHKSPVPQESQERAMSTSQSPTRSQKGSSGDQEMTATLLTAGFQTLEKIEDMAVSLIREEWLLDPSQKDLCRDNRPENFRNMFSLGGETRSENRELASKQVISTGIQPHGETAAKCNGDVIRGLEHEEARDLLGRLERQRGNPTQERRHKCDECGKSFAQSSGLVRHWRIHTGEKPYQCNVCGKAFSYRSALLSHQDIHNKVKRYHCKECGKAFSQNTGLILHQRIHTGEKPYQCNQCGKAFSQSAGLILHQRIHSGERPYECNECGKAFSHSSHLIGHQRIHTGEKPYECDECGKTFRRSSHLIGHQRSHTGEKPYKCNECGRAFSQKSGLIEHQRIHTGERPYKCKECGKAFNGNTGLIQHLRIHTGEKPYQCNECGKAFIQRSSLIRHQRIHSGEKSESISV
Chain of UniProt O75362 (O75362 whole entry, looked up): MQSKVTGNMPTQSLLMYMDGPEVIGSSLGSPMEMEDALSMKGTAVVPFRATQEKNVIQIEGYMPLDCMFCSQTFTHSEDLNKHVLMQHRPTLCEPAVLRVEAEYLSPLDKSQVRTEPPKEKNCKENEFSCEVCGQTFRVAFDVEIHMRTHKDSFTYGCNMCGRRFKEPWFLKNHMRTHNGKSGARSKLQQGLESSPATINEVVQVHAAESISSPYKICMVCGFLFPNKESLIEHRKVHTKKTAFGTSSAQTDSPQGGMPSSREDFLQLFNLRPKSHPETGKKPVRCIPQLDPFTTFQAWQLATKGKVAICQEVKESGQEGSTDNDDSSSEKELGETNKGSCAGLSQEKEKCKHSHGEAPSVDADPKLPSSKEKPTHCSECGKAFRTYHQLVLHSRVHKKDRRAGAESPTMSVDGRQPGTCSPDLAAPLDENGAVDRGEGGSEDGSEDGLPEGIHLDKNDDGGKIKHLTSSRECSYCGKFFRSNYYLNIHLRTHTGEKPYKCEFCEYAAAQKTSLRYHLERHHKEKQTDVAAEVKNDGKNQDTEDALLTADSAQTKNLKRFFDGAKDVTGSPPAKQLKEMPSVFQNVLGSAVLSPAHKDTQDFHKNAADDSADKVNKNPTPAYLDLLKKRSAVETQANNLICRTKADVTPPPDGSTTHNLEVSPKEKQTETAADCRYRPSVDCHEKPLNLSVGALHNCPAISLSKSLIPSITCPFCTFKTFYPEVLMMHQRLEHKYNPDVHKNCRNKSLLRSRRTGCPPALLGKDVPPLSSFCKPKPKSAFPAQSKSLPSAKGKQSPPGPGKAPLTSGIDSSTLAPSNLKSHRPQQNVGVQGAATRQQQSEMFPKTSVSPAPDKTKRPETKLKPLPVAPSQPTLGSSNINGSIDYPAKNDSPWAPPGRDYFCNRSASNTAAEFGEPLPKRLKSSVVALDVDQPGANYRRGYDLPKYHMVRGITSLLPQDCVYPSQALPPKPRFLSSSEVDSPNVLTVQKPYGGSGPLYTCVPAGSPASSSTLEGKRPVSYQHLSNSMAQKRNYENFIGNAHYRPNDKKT
Chain of UniProt O43379 (O43379 whole entry, looked up): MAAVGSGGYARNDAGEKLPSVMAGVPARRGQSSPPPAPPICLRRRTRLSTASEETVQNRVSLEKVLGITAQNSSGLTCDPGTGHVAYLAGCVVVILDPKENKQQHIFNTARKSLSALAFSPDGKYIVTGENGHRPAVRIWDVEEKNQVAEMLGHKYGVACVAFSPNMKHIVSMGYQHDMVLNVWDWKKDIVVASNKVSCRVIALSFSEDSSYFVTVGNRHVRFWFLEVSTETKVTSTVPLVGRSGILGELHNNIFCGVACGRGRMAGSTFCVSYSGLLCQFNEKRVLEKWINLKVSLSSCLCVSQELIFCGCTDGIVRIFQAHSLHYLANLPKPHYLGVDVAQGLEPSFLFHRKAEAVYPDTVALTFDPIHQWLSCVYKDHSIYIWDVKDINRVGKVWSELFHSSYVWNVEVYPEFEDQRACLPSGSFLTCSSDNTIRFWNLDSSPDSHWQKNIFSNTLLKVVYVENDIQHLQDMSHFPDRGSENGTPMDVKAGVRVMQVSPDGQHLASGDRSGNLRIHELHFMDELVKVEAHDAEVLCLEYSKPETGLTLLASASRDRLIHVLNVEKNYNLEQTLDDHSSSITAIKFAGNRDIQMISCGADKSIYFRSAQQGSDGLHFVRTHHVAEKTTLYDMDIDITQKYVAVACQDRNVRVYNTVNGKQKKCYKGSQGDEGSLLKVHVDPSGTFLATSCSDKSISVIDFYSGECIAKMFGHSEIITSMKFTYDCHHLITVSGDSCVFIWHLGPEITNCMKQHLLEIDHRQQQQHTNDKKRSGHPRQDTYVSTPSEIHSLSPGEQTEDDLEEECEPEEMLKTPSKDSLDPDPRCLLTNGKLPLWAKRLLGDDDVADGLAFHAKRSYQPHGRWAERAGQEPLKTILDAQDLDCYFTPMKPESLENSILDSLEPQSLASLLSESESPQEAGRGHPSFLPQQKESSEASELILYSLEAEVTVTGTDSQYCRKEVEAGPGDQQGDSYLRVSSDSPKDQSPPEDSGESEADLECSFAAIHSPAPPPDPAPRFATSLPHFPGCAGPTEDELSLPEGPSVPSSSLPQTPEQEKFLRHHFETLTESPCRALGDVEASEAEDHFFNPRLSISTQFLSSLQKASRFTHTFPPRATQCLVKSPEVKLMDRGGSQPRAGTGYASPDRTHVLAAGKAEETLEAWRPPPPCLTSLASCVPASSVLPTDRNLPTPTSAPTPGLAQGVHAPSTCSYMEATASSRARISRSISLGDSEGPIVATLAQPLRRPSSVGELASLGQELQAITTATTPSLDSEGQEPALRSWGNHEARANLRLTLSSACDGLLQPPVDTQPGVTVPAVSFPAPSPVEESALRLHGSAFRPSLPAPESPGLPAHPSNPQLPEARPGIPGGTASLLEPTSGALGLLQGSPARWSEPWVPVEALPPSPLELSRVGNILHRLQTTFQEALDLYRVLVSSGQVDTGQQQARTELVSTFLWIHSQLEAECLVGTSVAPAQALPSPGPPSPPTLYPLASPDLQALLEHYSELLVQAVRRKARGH
Chain of UniProt Q15906 (Q15906 whole entry, looked up): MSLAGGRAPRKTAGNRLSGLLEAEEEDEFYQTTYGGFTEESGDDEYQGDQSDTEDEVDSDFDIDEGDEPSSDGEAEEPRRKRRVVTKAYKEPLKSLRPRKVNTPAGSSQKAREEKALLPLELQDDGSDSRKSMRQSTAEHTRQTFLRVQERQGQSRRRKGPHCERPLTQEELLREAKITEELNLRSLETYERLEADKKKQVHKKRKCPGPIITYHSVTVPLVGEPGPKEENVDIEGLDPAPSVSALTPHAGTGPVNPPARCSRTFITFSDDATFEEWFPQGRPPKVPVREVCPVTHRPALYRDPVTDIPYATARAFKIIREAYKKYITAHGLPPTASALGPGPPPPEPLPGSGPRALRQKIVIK
Chain of UniProt Q9H270 (Q9H270 whole entry, looked up): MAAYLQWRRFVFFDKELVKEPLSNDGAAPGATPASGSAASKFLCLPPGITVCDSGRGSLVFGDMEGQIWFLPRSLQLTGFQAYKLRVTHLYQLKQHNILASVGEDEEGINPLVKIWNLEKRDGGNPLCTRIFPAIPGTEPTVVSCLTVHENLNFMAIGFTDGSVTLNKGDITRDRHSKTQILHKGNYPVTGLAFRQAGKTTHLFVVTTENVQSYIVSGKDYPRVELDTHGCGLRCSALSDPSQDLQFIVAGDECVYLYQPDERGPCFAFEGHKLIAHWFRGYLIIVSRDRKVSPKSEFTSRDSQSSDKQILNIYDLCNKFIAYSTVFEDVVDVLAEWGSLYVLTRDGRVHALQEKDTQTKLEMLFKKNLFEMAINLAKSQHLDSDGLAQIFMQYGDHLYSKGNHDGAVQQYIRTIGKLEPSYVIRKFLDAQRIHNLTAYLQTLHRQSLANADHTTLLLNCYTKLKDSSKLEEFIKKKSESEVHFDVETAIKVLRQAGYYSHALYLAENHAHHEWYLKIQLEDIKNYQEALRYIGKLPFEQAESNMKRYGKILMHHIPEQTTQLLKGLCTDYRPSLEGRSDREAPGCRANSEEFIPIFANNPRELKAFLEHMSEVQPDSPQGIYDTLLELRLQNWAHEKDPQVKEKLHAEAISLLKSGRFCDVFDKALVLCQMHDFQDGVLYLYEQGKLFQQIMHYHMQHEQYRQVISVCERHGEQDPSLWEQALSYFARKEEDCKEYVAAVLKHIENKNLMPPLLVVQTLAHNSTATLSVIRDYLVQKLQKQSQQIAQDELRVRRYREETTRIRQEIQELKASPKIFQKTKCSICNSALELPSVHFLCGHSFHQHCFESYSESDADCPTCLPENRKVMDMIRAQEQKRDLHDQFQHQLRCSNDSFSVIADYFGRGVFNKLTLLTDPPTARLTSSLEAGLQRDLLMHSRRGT
Chain of UniProt Q7Z739 (Q7Z739 whole entry, looked up): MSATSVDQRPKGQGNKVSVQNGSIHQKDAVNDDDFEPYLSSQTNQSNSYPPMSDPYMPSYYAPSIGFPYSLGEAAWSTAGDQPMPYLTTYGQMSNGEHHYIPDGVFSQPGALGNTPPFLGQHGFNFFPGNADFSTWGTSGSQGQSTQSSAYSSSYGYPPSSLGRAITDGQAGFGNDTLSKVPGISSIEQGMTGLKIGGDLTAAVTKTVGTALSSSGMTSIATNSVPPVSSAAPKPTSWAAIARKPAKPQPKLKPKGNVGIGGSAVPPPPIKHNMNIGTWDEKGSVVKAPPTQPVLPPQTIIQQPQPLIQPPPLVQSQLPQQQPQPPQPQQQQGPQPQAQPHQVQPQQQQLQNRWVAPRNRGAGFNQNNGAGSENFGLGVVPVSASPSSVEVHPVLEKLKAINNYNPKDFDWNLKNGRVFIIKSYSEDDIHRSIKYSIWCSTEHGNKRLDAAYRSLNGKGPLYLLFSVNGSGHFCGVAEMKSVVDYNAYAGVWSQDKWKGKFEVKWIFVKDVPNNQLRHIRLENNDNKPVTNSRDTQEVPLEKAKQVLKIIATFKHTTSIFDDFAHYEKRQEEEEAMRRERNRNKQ

Take VAMP2 (UniProt P63027): the log2 fold change is 0.071 in assay [1]; 0.016 with vorinostat; -0.008 with silmitasertib; 0.132 in assay [2]; -0.054 in the assay with entospletinib.
The corresponding values for YTHDF3 (UniProt Q7Z739) are 0.064, 0.03, -0.084, -0.169 and 0.006.
The like results for ZKSCAN8 (UniProt Q15776) were, in that order, 0.015, 0.229, -0.005, 0.055 and -0.002.
The corresponding values for WDR62 isoform 4 (UniProt O43379) are 0.045, -0.423 (active), 0.01, -0.014 and -0.016.
Take YTHDC2 (UniProt Q9H6S0): the log2 fold change in assay [1] was 0.061; with vorinostat, -0.231 (active); with silmitasertib, -0.007; in assay [2] it was 0.018; in the assay with entospletinib, 0.013.
The like results for ZNF217 (UniProt O75362) were, in that order, 0, -0.301 (active), 0.047, -0.054 and -0.061.
The corresponding values for VPS11 (UniProt Q9H270) are 0.023, -0.509 (active), -0.009, 0.011 and -0.006.
Take XPO6 (UniProt Q96QU8): the log2 fold change is -0.034 in assay [1]; -0.401 (active) with vorinostat; 0.049 with silmitasertib; -0.031 in assay [2]; -0.027 in the assay with entospletinib.
Regarding VPS72 (UniProt Q15906), the log2 fold change was 0.11 in assay [1]; -0.401 (active) in the assay with vorinostat; -0.018 with silmitasertib; -0.029 in assay [2]; -0.014 in the assay with entospletinib.

The values are drawn from the supplement of paper PMC10849652.
